Drawing on PubChem BioAssay (Tox21), this text covers Potency, viability change, negative = cytotoxic and activity change, negative = cytotoxicity for 60 molecules.

A short description of test [1]: cAMP Responsive Elements (CRE) small molecule antagonists, cell-based qHTS assay: qHTS cell viability counter screen (AID 2060913). Also: nearly all actives have a fitted effect of over 40% in size. Also: potency is read from the fitted curve at half-maximal effect. The procedure, abridged:
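Cytotoxicity counter screen multiplexed with the CRE-bla antagonist read: HEK293T cells in DMEM with dialyzed FBS and 25 mM HEPES were treated 3 hrs under 0.25 uM final NKH477, then viability measured by CellTiter-Glo luminescence.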

The nature of test [2]: cAMP Responsive Elements (CRE) small molecule agonists, cell-based qHTS assay: qHTS cell viability counter screen (AID 2060914).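 Also: viability read after 3 h of compound exposure; nearly all actives have a fitted effect of over 50% in size.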 A digest of the protocol:
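CRE-bla HEK 293T cells, plated 18 h at 37 °C, were exposed to compounds for 3 h at 37 °C/5% CO2. Viability was then measured in the same wells by CellTiter-Glo luminescence after 30 min at room temperature.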

The structures appear in SMILES notation. Records with an inconclusive call do not appear. Values without a mark were called inactive. Activity calls are given as the source filed them. Calls follow the shape of the dose curve; as a rule, active = well fitted cell-killing curve with a large enough effect in the repeat runs; inconclusive = weak or mixed curves, or effect the other way; inactive = flat fitted curve, though single readings scatter.
% is scaled to controls: 0 for no effect and ±100 for the full control effect.

For the molecule `C/C=C(\C)C(=O)OC/C=C(\C)CCC=C(C)C`, the Potency entry in test [1] and in test [2] was “inactive” each time.
Take `CN1CCCC1=O`: the Potency result in test [1] and in test [2] was “inactive” each time.
Take `C1CN(SSN2CCOCC2)CCO1`: the Potency result in test [1] and in test [2] was “inactive” each time.
For `Cc1ccc(C(C)C)cc1`, the Potency result in test [1] and in test [2] was “inactive” in each case.
For `O=Cc1ccc(F)c(Br)c1`, the Potency entry in test [1] and in test [2] was “inactive” in each case.
As to `CC(C)C1CCC(O)CC1` (stereo not given), the Potency entry in test [1] and in test [2] was “inactive” throughout.
`OC1CCC(C2CCCCC2)CC1` (stereo not given): the Potency result in test [1] and in test [2] was “inactive” in each case.
As for `CCn1nc(C(=O)O)c(=O)c2cc3c(cc21)OCO3`, the Potency result in test [1] and in test [2] was “inactive” each time.
As for `CNC1(C)C2CCC(C2)C1(C)C` (stereo not given), the Potency entry in test [1] and in test [2] was “inactive” in each case.
For the molecule `O=C(O)CC(=O)O`, the Potency result in test [1] and in test [2] was “inactive” throughout.
With `c1ccc2[nH]c(-c3cscn3)nc2c1`, the Potency result in test [1] and in test [2] was “inactive” each time.
For `CC(=O)c1cc(C)oc1C`, the Potency result in test [1] and in test [2] was “inactive” each time.
For the molecule `OC1(c2ccc(Cl)cc2)CCNCC1`, the Potency entry in test [1] and in test [2] was “inactive” each time.
`Nc1cccc(S(=O)(=O)c2cccc(N)c2)c1`: the Potency entry in test [1] and in test [2] was “inactive” in each case.
As to `[Cl][Dy]([Cl])[Cl]`, the Potency result in test [1] and in test [2] was “inactive” throughout.
In the case of `CC(=O)/C=C/c1ccco1`, the Potency entry in test [1] and in test [2] was “inactive” throughout.
In the case of `CCCCOC(=O)CCCCC(=O)OCCCC`, the Potency entry in test [1] and in test [2] was “inactive” each time.
Consider `N=c1ccn2c(n1)O[C@H]1[C@H](O)[C@@H](CO)O[C@H]12`, for which the Potency result in test [1] and in test [2] was “inactive” throughout.
With `NCC(=O)CCC(=O)O`, the Potency result in test [1] and in test [2] was “inactive” in each case.
With `CC1CC(O)CC(C)(C)C1` (stereo not given), the Potency result in test [1] and in test [2] was “inactive” throughout.
Consider `CCC(C)(CCC(C)C)C(=O)O` (stereo not given), for which the Potency result in test [1] and in test [2] was “inactive” throughout.
Regarding `Clc1ccc(C(Cn2ccnc2)OCc2ccsc2Cl)c(Cl)c1` (stereo not given), the Potency entry in test [1] and in test [2] was “inactive” each time.
For the molecule `CC(COc1ccccc1)NC(C)C(O)c1ccc(O)cc1` (stereo not given), the Potency entry in test [1] and in test [2] was “inactive” each time.
As to `CC(=O)OC[C@H]1O[C@@H](n2ncc(=O)[nH]c2=O)[C@H](OC(C)=O)[C@@H]1OC(C)=O`, the Potency entry in test [1] and in test [2] was “inactive” each time.
As for `CC(C)=CCC/C(C)=C\C#N`, the Potency result in test [1] and in test [2] was “inactive” in each case.
Take `CCCCCCCOC(=O)CCC`: the Potency entry in test [1] and in test [2] was “inactive” in each case.
For the molecule `CCCCN1CCCC1C(=O)Nc1c(C)cc(C)cc1C` (stereo not given), the Potency result in test [1] and in test [2] was “inactive” throughout.
For `NS(=O)(=O)c1cc2c(cc1Cl)NC=NS2(=O)=O`, the Potency entry in test [1] and in test [2] was “inactive” each time.
Turning to `Oc1ccc(Sc2ccc(O)cc2)cc1`, the Potency result in test [1] and in test [2] was “inactive” each time.
As for `O=C(O[C@@H]1Cc2c(O)cc(O)cc2O[C@@H]1c1cc(O)c(O)c(O)c1)c1cc(O)c(O)c(O)c1`, the Potency result in test [1] and in test [2] was “inactive” throughout.
For the molecule `CC/C(=C(/c1ccc(O)cc1)c1ccc(OCCN(C)C)cc1)c1ccccc1`, in test [1], the Potency was 37.6 µM (active). Moreover, in test [2], the Potency entry is “inactive”.
As to `CCOc1ccc(O)cc1`, the Potency entry in test [1] and in test [2] was “inactive” in each case.
Take `Cc1ccccc1C=O`: the Potency entry in test [1] and in test [2] was “inactive” in each case.
Turning to `O=C(O)[C@H](O)[C@@H](O)[C@H](O[C@@H]1O[C@H](CO)[C@H](O)[C@H](O)[C@H]1O)[C@H](O)CO`, the Potency entry in test [1] and in test [2] was “inactive” each time.
Consider `CCC1(C)NC(=O)NC1=O` (stereo not given), for which the Potency entry in test [1] and in test [2] was “inactive” in each case.
On to `CC1=CC(O)CC(C)(C)C1` (stereo not given), for which the Potency entry in test [1] and in test [2] was “inactive” each time.
For `CN(C)CCN1CCN(c2cccc(Cl)c2)C1=O`, the Potency entry in test [1] and in test [2] was “inactive” each time.
With `O=C(O)c1ccc2c(c1)nc(C(=O)NC1CCN(C3CC3)CC1)n2Cc1cc(-c2ccc(Cl)s2)on1`, the viability change, negative = cytotoxic in test [1] is -0.942% [at 18.9 µM]. Moreover, in test [2], the activity change, negative = cytotoxicity was -9.02% [at 18.9 µM].
Consider `Nc1nc(Cl)nc2c1ncn2[C@H]1C[C@H](O)[C@@H](CO)O1`, for which the Potency entry in test [1] and in test [2] was “inactive” throughout.
Turning to `O=C1O[C@H](CO)[C@@H](O)[C@H](O)[C@H]1O`, the Potency entry in test [1] and in test [2] was “inactive” in each case.
In the case of `C=CC(=O)NC(C)C`, the Potency result in test [1] and in test [2] was “inactive” in each case.
As to `CCCOc1ccccc1-c1nc2n[nH]nc2c(=O)[nH]1`, the Potency entry in test [1] and in test [2] was “inactive” throughout.
Regarding `CCCCC/C=C\C/C=C\CCCCCCCC(=O)OC`, the Potency entry in test [1] and in test [2] was “inactive” throughout.
With `C[C@]12C=CC(=O)C=C1CC[C@@H]1[C@@H]2C(=O)C[C@@]2(C)[C@H]1CC[C@]2(O)C(=O)CO`, the Potency result in test [1] and in test [2] was “inactive” throughout.
Turning to `CC(=O)Nc1ccc(O)cc1`, the Potency result in test [1] and in test [2] was “inactive” throughout.
Regarding `O=C=NCc1cccc(CN=C=O)c1`, the viability change, negative = cytotoxic in test [1] is 5.35% [at 18.9 µM]. In test [2], the activity change, negative = cytotoxicity is -0.289% [at 18.9 µM].
Regarding `CCn1cc(C(=O)O)c(=O)c2cc(F)c(N3CCNC(C)C3)c(F)c21` (stereo not given), the Potency result in test [1] and in test [2] was “inactive” in each case.
Consider `CC1(C)[C@H](C(=O)O)N2C(=O)C[C@H]2S1(=O)=O`, for which the Potency entry in test [1] and in test [2] was “inactive” in each case.
On to `Cc1cccc(C(=O)O)c1`, for which the Potency result in test [1] and in test [2] was “inactive” throughout.
For `CC(C)(O)C#CC(C)(C)O`, the Potency entry in test [1] and in test [2] was “inactive” each time.
As to `O=P(O)(OCc1ccccc1)OCc1ccccc1`, the Potency entry in test [1] and in test [2] was “inactive” each time.
Regarding `c1cc(C(c2ccc(OCC3CO3)cc2)c2ccc(OCC3CO3)cc2)ccc1OCC1CO1` (stereo not given), the Potency entry in test [1] and in test [2] was “inactive” each time.
Take `O=CNNC=O`: the Potency result in test [1] and in test [2] was “inactive” each time.
As for `CCCCC(CC)COC(=O)CCCCC(=O)OCC(CC)CCCC` (stereo not given), the Potency result in test [1] and in test [2] was “inactive” throughout.
As to `Cc1cc(=O)[nH]c(C(C)C)n1`, the Potency result in test [1] and in test [2] was “inactive” in each case.
For the molecule `CC(C(=O)O)c1ccc(C(=O)c2cccs2)cc1` (stereo not given), the Potency entry in test [1] and in test [2] was “inactive” in each case.
Turning to `C1CC(COCC2CO2)CCC1COCC1CO1` (stereo not given), the Potency entry in test [1] and in test [2] was “inactive” in each case.
Consider `O=C(OC[C@H]1O[C@@H](OC(=O)c2cc(O)c(O)c(OC(=O)c3cc(O)c(O)c(O)c3)c2)[C@H](OC(=O)c2cc(O)c(O)c(OC(=O)c3cc(O)c(O)c(O)c3)c2)[C@@H](OC(=O)c2cc(O)c(O)c(OC(=O)c3cc(O)c(O)c(O)c3)c2)[C@@H]1OC(=O)c1cc(O)c(O)c(OC(=O)c2cc(O)c(O)c(O)c2)c1)c1cc(O)c(O)c(OC(=O)c2cc(O)c(O)c(O)c2)c1`, for which, in test [1], the viability change, negative = cytotoxic was -4.21% [at 18.9 µM]. The activity change, negative = cytotoxicity in test [2] was -4.58% [at 18.9 µM].
`CCCCOC(=O)CCC(C)=O`: the Potency result in test [1] and in test [2] was “inactive” each time.
As to `CC1=CC[C@H]2C[C@@H]1C2(C)C`, the Potency result in test [1] and in test [2] was “inactive” throughout.
